The whole screen tested about 52,000 compounds, of which about 1,700 (3.3%) were called active. The sample as a whole holds a higher share of actives than the screen did. Values without a mark were called inactive. Rule as the data show it: active = survival mostly below about 52% (no sharp cut-off); inactive = mostly above about 56%.
Each molecule was assayed on Wild type (assay: S. aureus survival, RN4220 and DeltatarO strains – OD600, teichoic acid synthesis inhibitors, primary screen (AID 463173)). Details: S. aureus RN4220 wild type/DeltatarO growth, OD600, 18 h, active compounds read low, screened at 18.75 µg/mL (by protocol).

Row | Compound | survival
1 | CCCCN(C)C(=O)CSc1c2c(nc3ccc(Cl)cc13)CCCC2 | -2% (active)
2 | N#C/C(=C\c1cc(Br)c(O)c(Br)c1)c1nc2ccccc2c(=O)[nH]1 | 94%
3 | COc1ccc(-c2noc(CN3CCN(c4ccccc4OC)CC3)n2)cc1OC | 83%
4 | Cc1ccccc1-c1nc2scc(CCNC(=O)C(=O)Nc3ccc(F)cc3F)n2n1 | -4% (active)
5 | Cc1cccc(N2CCN(S(=O)(=O)c3ccc4c(c3)CCCN4C(=O)C3CCC3)CC2)c1C | 86%
6 | CC(=O)Nc1nonc1-c1nc2ccccc2n1Cc1ccccc1Br | 97%
7 | CCOc1ccc(CNC(=O)c2cc3c(=O)n(C)c4ccccc4c3s2)cc1 | 84%
8 | COc1ccc2sc(N)nc2c1 | 115%
9 | Cc1nn(-c2ccc(F)cc2)c(-n2cccc2)c1C(=O)NCCc1ccc(Cl)cc1 | 54%
10 | CCOc1ccccc1CNC(=O)c1ccc(N2Cc3ccccc3Oc3ncccc32)s1 | 84%
11 | Cc1cc(NCCN(C)C)c2ccccc2n1 | 106%
12 | CCOC(=O)c1cc2oc(C)cc2n1CCCN1C(=O)c2ccccc2C1=O | -1% (active)
13 | Cc1ccc(CNC(=O)C2CCN(S(=O)(=O)c3cn(C)cn3)CC2)cc1 | 82%
14 | CCCCN(CCCC)CCNC(=O)c1cn(CC)c2ccc(S(=O)(=O)N3CCc4ccccc4C3)cc2c1=O | 84%
15 | CCC(=O)N1CCc2cc(Br)cc(S(=O)(=O)CCC(=O)NCCc3cccc(C)c3)c21 | 45%
16 | COc1ccc(NC(=O)c2ccc(CNS(=O)(=O)c3ccc4c(c3)C(C)(C)C(=O)N4C)cc2)cc1 | 114%
17 | CCC(=O)C1=C(c2ccccc2)N(C(=O)CC)n2c(nnc2C2CCCCC2)S1 | 14% (active)
18 | Cc1cccc(Cn2nnc3c(=O)[nH]c(C4CCN(C(=O)c5ccc(F)cc5)CC4)nc32)c1 | 29%
19 | CC(C)(C)NC(=O)c1ccc2nc(CCc3ccccc3)oc2c1 | 65%
20 | COc1cccc(C(=O)Nc2ccccc2-c2nnc(-c3ccc(C(C)(C)C)cc3)o2)c1 | 71%
21 | CC(=O)NC1Sc2ccccc2N=C1c1ccccc1 (stereo not given) | 112%
22 | CC(C)c1ccc(Nc2c(-c3ccco3)nc3ccccn23)cc1 | 33%
23 | COC(=O)c1sccc1S(=O)(=O)N(CC(=O)Nc1cc(C)ccc1C)c1ccc(C)c(C)c1 | 78%
24 | COc1cc(C(=O)Nc2ccc3nc(SCc4ccc(C)cc4)sc3c2)cc(OC)c1OC | 113%
25 | CC(=O)C1=C(c2cccc([N+](=O)[O-])c2)N(C(C)=O)n2c(nnc2-c2ccc(C)cc2)S1 | 85%
